# The full list was thinned out, with the strongest signals kept by preference.
# B1: PEB3 Cj0289c (Campylobacter jejuni), Q9PIK7 (protein)
# chain: MDVNLYGPGGPHTALKDIANKYSEKTGVKVNVNFGPQATWFEKAKKDADILFGASDQSALAIASDFGKDFNVSKIKPLYFREAIILTQKGNPLKIKGLKDLANKKVRIVVPEGAGKSNTSGTGVWEDMIGRTQDIKTIQNFRNNIVAFVPNSGSARKLFAQDQADAWITWIDWSKSNPDIGTAVAIEKDLVVYRTFNVIAKEGASKETQDFIAYLSSKEAKEIFKKYGWRE
# What was measured:
# Assay in all cases: glycan array binding signal (z-score within array); higher = stronger binding
# Settings in all cases: glycan notation: IUPAC condensed, linker removed
# [1] = biological target: Fuc(a1-2)Gal(b1-3)GalNAc(b1-3)Gal
# How it was run: (§1)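 The Consortium for Functional Glycomics database supplied 3228 glycan arrays, of which those lacking an available protein sequence were dropped. The binding signal, a within-array Z-score, was averaged across arrays of the same protein sequence and across linkers. Negative scores can be read as non-binding.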
# [2] = biological target: Fuc(a1-2)Gal(b1-4)GlcNAc(b1-3)Gal(b1-4)GlcNAc(b1-3)Gal(b1-4)GlcNAc
# How it was run: as §1
# [3] = biological target: Fuc(a1-2)[GalNAc(a1-3)]Gal(b1-4)[Fuc(a1-3)]GlcNAc
# How it was run: as §1
# [4] = biological target: Fuc(a1-3)[Gal(b1-4)]GlcNAc(b1-4)Gal(b1-4)[Fuc(a1-3)]GlcNAc(b1-4)Gal(b1-4)[Fuc(a1-3)]GlcNAc
# How it was run: as §1
# [5] = biological target: Fuc(a1-3)[Gal3S(b1-4)]GlcNAc6S
# How it was run: as §1
# Fuc(a1-4)GlcNAc = biological target: Fuc(a1-4)GlcNAc
# How it was run: as §1
# Gal(a1-6)Glc = biological target: Gal(a1-6)Glc
# How it was run: as §1
# [6] = biological target: Gal(b1-3)[Neu5Ac(a2-6)]GalNAc
# How it was run: as §1
# [7] = biological target: Gal(b1-4)GalNAc(b1-3)[Fuc(a1-2)]Gal(b1-4)GlcNAc
# How it was run: as §1
# Gal3S(b1-4)Glc6S = biological target: Gal3S(b1-4)Glc6S
# How it was run: as §1
# Gal3S6S(b1-4)GlcNAc6S = biological target: Gal3S6S(b1-4)GlcNAc6S
# How it was run: as §1
# Gal4S(b1-4)GlcNAc = biological target: Gal4S(b1-4)GlcNAc
# How it was run: as §1
# Gal6S(b1-4)Glc6S = biological target: Gal6S(b1-4)Glc6S
# How it was run: as §1
# [8] = biological target: Man(a1-2)Man(a1-2)Man(a1-3)[Man(a1-2)Man(a1-3)[Man(a1-2)Man(a1-6)]Man(a1-6)]Man(b1-4)GlcNAc(b1-4)GlcNAc
# How it was run: as §1
# [9] = biological target: Man(a1-2)Man(a1-2)Man(a1-6)[Man(a1-3)]Man
# How it was run: as §1
# [10] = biological target: Man(a1-2)Man(a1-3)[Man(a1-6)]Man(a1-6)[Man(a1-2)Man(a1-3)]Man(b1-4)GlcNAc(b1-4)GlcNAc
# How it was run: as §1
# [11] = biological target: Neu5Ac(a2-3)[GalNAc(b1-4)]Gal(b1-4)GlcNAc
# How it was run: as §1
# [12] = biological target: Neu5Ac(a2-8)Neu5Ac(a2-3)[GalNAc(b1-4)]Gal(b1-4)Glc
# How it was run: as §1
# [13] = biological target: Neu5Ac(a2-8)Neu5Ac(a2-8)Neu5Ac(a2-3)Gal(b1-4)Glc
# How it was run: as §1
# [14] = biological target: Neu5Gc(a2-3)Gal(b1-4)GlcNAc
# How it was run: as §1
binder,measurement,setting,value
B1,glycan array binding signal (z-score),[1],1.6
same,glycan array binding signal (z-score),[2],-0.33
same,glycan array binding signal (z-score),[3],-0.226
same,glycan array binding signal (z-score),[4],-0.441
same,glycan array binding signal (z-score),[5],0.228
same,glycan array binding signal (z-score),Fuc(a1-4)GlcNAc,-0.029
same,glycan array binding signal (z-score),Gal(a1-6)Glc,1.25
same,glycan array binding signal (z-score),[6],-0.409
same,glycan array binding signal (z-score),[7],-0.381
same,glycan array binding signal (z-score),Gal3S(b1-4)Glc6S,1.38
same,glycan array binding signal (z-score),Gal3S6S(b1-4)GlcNAc6S,2.8
same,glycan array binding signal (z-score),Gal4S(b1-4)GlcNAc,0.039
same,glycan array binding signal (z-score),Gal6S(b1-4)Glc6S,1.36
same,glycan array binding signal (z-score),[8],-0.256
same,glycan array binding signal (z-score),[9],-0.192
same,glycan array binding signal (z-score),[10],-0.25
same,glycan array binding signal (z-score),[11],-0.332
same,glycan array binding signal (z-score),[12],-0.28
same,glycan array binding signal (z-score),[13],-0.456
same,glycan array binding signal (z-score),[14],-0.272

# Source: the supplement of paper PMC8728848
